High-throughput results deposited in PubChem BioAssay by National Center for Advancing Translational Sciences (NCATS).
Most compounds without a hit are left out; they make up all but 7.9% or so of the library.
SW480 rereplic: DNA re-replication induction in SW480 cells | SW480 DNA re-replication, Hoechst DNA content imaging, 48 h | Potency, µM (top dose mostly 46.1 µM), actives largely listed as activators | 340,000 compounds, 1.8% hits; also: nearly all actives have a fitted effect of over 55% in size
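First, 250 cells per well were seeded. Next, compound or vehicle (23 nL) was pinned in, plates sat 48 hr at 37 C. Finally Hoechst was added for 40 min before fluorescence scanning.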
KB-3-1 cytotox: kills parental KB-3-1 adenocarcinoma cells. 400,000 compounds, 1.4% hits. Potency, µM (top dose mostly 46.1 µM), hits mostly cytotoxic. KB-3-1 viability, CellTiter-Glo ATP luminescence, 72 h; also: nearly all actives have a fitted effect of over 60% in size
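Cytotoxicity measured as CellTiter-Glo luminescence after 72 h at 37 C. Compound titrations were pinned onto drug-naive KB-3-1 parental adenocarcinoma cells grown in DMEM with 10% FBS, and normalized data fitted to concentration-response curves.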
HT1080NT lethal: kills 2HG-producing HT-1080-NT fibrosarcoma cells; HT-1080-NT fibrosarcoma viability, CellTiter-Glo ATP luminescence, 48 h; Potency, µM (doses to about 46.1 µM), actives largely listed as cytotoxic; 360,000 compounds, 1.6% hits;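 also: NT is the 2HG producing partner of a matched IDH1 knockdown line; nearly all actives have a fitted effect of over 55% in size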
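A 48-hour cytotoxicity screen used HT-1080-NT cells plated 2 hours before compound delivery. ATP-based CellTiter-Glo luminescence measured viability, normalized to DMSO and no-cell controls.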
MCF10A rerep: induces DNA re-replication in MCF 10a normal breast cells; MCF 10A DNA re-replication, Hoechst nuclear intensity, 48 h; Potency, µM (doses to about 46.1 µM), hits mostly activators; 350,000 compounds, 2.9% hits; AID 624296; also: nearly all actives have a fitted effect of over 50% in size
KB-V1 cytotox: kills drug-selected multidrug resistant KB-V1 cells; Potency, µM (doses to about 46.1 µM), actives largely listed as cytotoxic; KB-V1 MDR cells viability, CellTiter-Glo, 72 h; AID 1347076; 400,000 compounds, 3.4% hits; also: nearly all actives have a fitted effect of over 60% in size
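KB-V1, DMEM (no phenol red) + 10% FBS; cpd pin-transferred, titration series; 72 h, 37 degrees C; CellTiter-Glo, luminescence. Data normalized, curve-fit.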
HT1080 IDH1KD tx: HT-1080 IDH1 knockdown cell toxicity (counter line); Potency, µM (highest dose often 46.1 µM), hits mostly cytotoxic; HT-1080 IDH1 knockdown viability, ATP luminescence, 48 h; 360,000 compounds, 2% hits
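% activity derives from luminescence (CellTiter-Glo), normalised to DMSO and no-cell wells. HT-1080-IDH1KD cells, 750/well, had 48 h compound exposure at 37 °C.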
Hits are given with their value; . = inactive; ? = inconclusive; / = no result shown; [ ] = remark or other dose. Calls follow the shape of the dose curve; as a rule, active = well fitted curve in the direction sought with a large enough effect; inconclusive = small, poorly fitted or top-dose-only effect, or another doubt; inactive = no such curve, though single readings can be large; an effect the other way counts as inactive or inconclusive.

SMILES	SW480 rereplic	KB-3-1 cytotox	HT1080NT lethal	MCF10A rerep	KB-V1 cytotox	HT1080 IDH1KD tx
CN(Cc1ccccc1)C(=O)C1CCN(S(=O)(=O)c2cccc3nsnc23)CC1	20.6µM	.	.	.	?	.
O=C(c1cnn(-c2ccccc2)c1)c1cc(Br)ccc1O	.	.	.	.	?	.
COc1ccc2c(c1)-c1c(ssc1=S)C(C)(C)N2C(=O)CSC1=NCCS1	.	.	.	.	.	.
CC(C)(C)NC(=O)C(c1ccco1)N(C(=O)Cn1nnc(-c2ccc(F)cc2)n1)c1cccc(F)c1 (stereo not given)	.	.	.	.	.	.
O=C(CN1C(=O)C2(SCC(=O)N2c2ccccc2)c2ccccc21)NCc1ccccc1Cl (stereo not given)	/	.	/	/	.	/
N[C@H](CSCc1ccccc1)C(=O)Nc1ccc([N+](=O)[O-])cc1	.	.	.	?	.	.
COc1ccc(NC(=O)/C(=C\c2ccco2)NC(=O)c2ccco2)cc1	.	.	.	.	.	.
CCN(CC)C(=O)c1cccc(-c2csc(C(O)(c3ccccc3)C(F)(F)F)n2)c1 (stereo not given)	/	?	23.1µM	/	?	16.4µM
Cc1ccc(C)c(-n2c(=O)c(C#N)cc3c(=O)n4ccccc4nc32)c1	.	.	.	?	?	.
OC(Cc1ccccc1Br)c1ncc(-c2ccc(Cl)cc2)[nH]1 (stereo not given)	/	.	?	/	?	21µM
CCNC(=S)N1CCN(S(=O)(=O)c2cccc(C(F)(F)F)c2)CC1	.	.	.	.	23µM	.
Cc1c(C)c2cccnc2c2ncccc12	?	6.51µM	10.3µM	?	?	5.17µM
Cc1ccc2c(CSc3nc4ccccc4c(=O)n3CCCO)cc(=O)oc2c1C	.	.	?	?	.	?
Cc1ccc(-c2ccccc2NC(=O)CCl)o1	.	.	.	?	.	.[9.24 µM]
Cc1cc(C(=O)Nc2ccc(C#N)cc2)on1	.	.	.	.	.	.
COc1ccc(OC)c2sc(N3CCc4ccccc4C3)nc12	.	.	.	.	?	.
COC(=O)c1cc(NC(=O)CN(c2cccc(OC)c2)S(=O)(=O)c2ccccc2)ccc1Cl	.	16µM	.	.	1.5µM	.
CCc1[nH]nc(C(=O)N2CCCC(Nc3cccc(F)c3)C2)c1C (stereo not given)	.	/	.	.	/	.
CCN(CC(O)CON=C1c2ccccc2-c2ccccc21)S(=O)(=O)c1ccc(Cl)cc1 (stereo not given)	.	?	.	?	?	.
CCOC(=O)Cc1c(C)nc2c(C#N)c[nH]n2c1=O	.	.	.	.	?	.
COc1ccc(OC)c(C2=NO[C@@H]3C(=O)N(c4cc(Cl)ccc4OC)C(=O)[C@H]23)c1	.	.	.	.	.	.
COc1ccc(C2C(C(=O)Nc3cccc(C)n3)CCC(=O)N2c2ccc(OC)cc2)cc1 (stereo not given)	?	.	.	?	.	.
C[C@@]12C(=O)Nc3ccc(F)cc3C(=O)N1[C@H]1c3ccccc3OC[C@@H]1[C@@H]2c1ccccc1	.	.	.	.	.	.
Cc1cc2c(C)cc(=O)oc2c2c1NCCC2	?	.	.	13µM	.	.
COc1ccc(C2SCC(C(=O)O)N2C(C)=O)cc1OC (stereo not given)	.	.	.	.	.	.
SMILES	SW480 rereplic	KB-3-1 cytotox	HT1080NT lethal	MCF10A rerep	KB-V1 cytotox	HT1080 IDH1KD tx
Cc1ccc2cn[nH]c2c1NC(=S)NC(=O)c1ccccc1	.	.	.	.	21µM	.
CC1(C)CC(O)(CCNCc2ccc3c(c2)OCO3)CCO1 (stereo not given)	.	.	.	.	.	.
CCOC(=O)[C@]12CCCC=C1N(Cc1ccco1)C(=O)[C@H](CC(=O)NCC13CC4CC(CC(C4)C1)C3)C2	/	.	?	/	?	?
COC(=O)C1Cc2c([nH]c3ccccc23)C2(CCN(Cc3ccccc3)CC2)N1 (stereo not given)	.	.	18µM	.	?	18µM
Cc1ccc(N2C(=O)C3C4C=CC(CNC(=S)Nc5cccc(Cl)c5)(O4)C3C2=O)cc1 (stereo not given)	?	.	.	.	12µM	.
CCOC(=O)C1(C)CCCN(C(=O)c2ccccc2C(F)(F)F)C1 (stereo not given)	/	.	.	/	.	.
CCN=c1scc(C)n1/N=C/c1cc(Br)c(O)c(OC)c1	.	.	.	21µM	.	?
CCc1nc2ccc(C(=O)NCCc3ccc(OC)c(OC)c3)cc2nc1CC	.	.	.	.	.	.
CC1(C)NC(=O)N(CCCOc2ccc(Br)cc2Cl)C1=O	.	.	.	.	?	.
Cc1ccccc1NCc1ccc([N+](=O)[O-])s1	?	?	?	4.61µM	.	.
CC(=O)c1sc(NC(=O)c2ccc(COc3ccccc3Cl)o2)nc1C	?	.	.	?	.	.
Cc1cc(C(=O)OCCO)c(C#N)c(N)n1	.	.	.	.	.	.
CCCCNC(=O)C(=O)Nc1ccc2c(c1)N(S(=O)(=O)c1cccs1)CCC2	/	2.06µM	?	/	2.31µM	8.2µM
CCOC(=O)c1ccccc1NS(=O)(=O)c1ccc(OCC)cc1	12µM	?	7.1µM	13µM	?	2.2µM
CCn1c(=O)c(C(=O)Nc2nc3ccccc3[nH]2)c(O)c2ccccc21	?	11.6µM	7.31µM	9.2µM	1.16µM	10.3µM
CCS(=O)(=O)N1CCN(C(=O)c2ccco2)CC1	.	.	.	8.2µM	.	.
OCCSc1ncnc2c1oc1ccccc12	.	.	.	.	.	.
O=C(/C=C/c1ccco1)Nc1ccc2nn(-c3ccccc3)nc2c1	.	.	.	7.3µM	.	.
CC(=O)N1CCCc2cc(S(=O)(=O)N3CCCC(C(=O)Nc4cc(C)ccc4C)C3)ccc21 (stereo not given)	.	.	.	.	?	.
COc1cc(/C=N/NC(=O)c2ccc(-c3ccccc3)cc2)cc(OC)c1OC	9.2µM	.	.	.	.	.
O=C(CC1C(=O)N(Cc2ccccc2)C(=S)N1CCN1CCOCC1)Nc1ccc(F)cc1 (stereo not given)	.	.	?	.	?	.
CCN(CCCNC(=O)CCCN1C(=O)COc2ccc(C)cc21)c1cccc(C)c1	.	.	.	.	12µM	.
N#Cc1c(NC(=O)CCN2C(=O)c3ccccc3C2=O)oc(-c2ccccc2)c1-c1ccccc1	.	.	.	.	.	.
COc1ccccc1N=C1NC(=O)/C(=C/c2ccc(N(C)C)cc2)S1	4.11µM	10.3µM	7.31µM	9.2µM	7.31µM	3.26µM
Cc1ccc(-c2nnc(Nc3cccc(Cl)c3)c3ccccc23)cc1S(=O)(=O)N1CCOCC1	/	.	/	/	.	/
C=CCn1c(SCC(=O)Nc2ncc(Cc3cc(Cl)ccc3Cl)s2)nnc1-c1ccncc1	.	.	.	.	.	.
C=CC[n+]1c(-c2ccc(Cl)cc2Cl)csc1Nc1ccc(NC(C)=O)cc1	23µM	?	?	?	.	18µM
